According to PubChem BioAssay AID686934 (National Center for Advancing Translational Sciences (NCATS), 2013):
Inconclusive results are not listed. Values without a mark were called inactive. Calls come from the whole dose curve; as a rule, active = well fitted curve in the direction sought with a large enough effect; inconclusive = small, poorly fitted or top-dose-only effect, or another doubt; inactive = no such curve, though single readings can be large or run the other way.

Assay: qHTS screen for small molecules that inhibit ELG1-dependent DNA repair: SAR in Cell-Based Luciferin Counter Assay
Details: cell-based luciferase counter-screen, luminescence; series mostly up to 45.7 µM; activity change, negative = inhibition: at the top concentration
From the text: Cancer cells divide rapidly compared to normal cells in the body. During cell division, cancer cells need to duplicate their genome by DNA replication. The failure of genome duplication leads to cancer cells' death. Therefore, inhibitors of DNA replication could specifically kill cancer cells. Based on this concept, many chemotherapeutic agents were developed and have been used to treat cancer patients. However, there are a limited number of agents available in the clinical setting, and some of those that do exist have low efficacy and severe side effects. Therefore, if we can find the compounds that effectively block DNA replication either by directly damaging DNA or by inhibiting other cellular mechanisms, the options for cancer treatment will be broadened. With this in mind, we developed a quantitative high-throughput ELG1-luciferase reporter gene assay. Small molecules that specifically block ELG1 function in response to DNA damage can be identified by monitoring the suppression of luciferase activity. Since ELG1 defines a pathway for repairing DNA damage, agents blocking ELG1 function can be used to sensitize cancer cells to chemotherapeutic agents whose mechanism of action involves the induction of DNA damage. This assays is a counterscreen, that is more specifically, a cell-based luciferase assay following treatment with putative ELG1 antagonists to eliminate luciferase enhancers/inhibitors NIH Molecular Libraries Probe Production Network [MLPCN] NIH Chemical Genomics Center [NCGC] MLPCN Grant: R03 MH092164 Assay Provider: Kyungjae Myung, NHGRI, NIH
3 uL of substrate reagent will be pipetted into each well in 1536-well white, solid-bottom plates using a FRD dispenser, followed by addition of 23 nL of DMSO or compounds by pintool. After compound addition, 1 µL of luciferase will be added into the wells. The plates will be read in a ViewLux CCD-based plate reader.

Row | Compound | activity change, negative = inhibition
1 | O=C1/C(=C/c2ccc(O)c(O)c2)Oc2ccccc21 | 74.8%
2 | O=C(Nc1ccccn1)c1sc2ccc([N+](=O)[O-])cc2c1Cl | 67.8%
3 | CN(C)c1cccc(-c2nnc(N3CCC(C(N)=O)CC3)s2)c1 | 89.4%
4 | CN(C)c1ccc(N=Nc2ccc(/C=C/c3ccnc4ccccc34)cc2)cc1 | 56.3%
5 | COc1ccccc1/C=C/c1nc2ccccc2s1 | 71.1%
6 | O=C(/C=C/C#Cc1cccc(NS(=O)(=O)c2ccccc2)c1)NO | -8.27%
7 | CN(C)c1ccc(/C=C2\C=Cc3ccccc32)c(F)c1 | 47.5%
8 | COC(=O)Nc1nc2ccc(C(=O)c3cccs3)cc2[nH]1 | 84.7%
9 | O=C(Nc1ccccn1)c1sc2ccccc2c1Cl | -47.7%
10 | COc1ccc(-c2cnc(-c3cccnc3)o2)cc1 | 76%
11 | O=C(c1cc2ccccc2[nH]1)c1cc2cc(O)ccc2[nH]1 | 92.7%
12 | COc1cc2c(cc1OC)C1C(=O)c3c(cc4c(c3O)C=CC(C)(C)O4)OC1CO2 (stereo not given) | -5.64%
13 | COc1ccc(C2=Nn3c(nnc3-c3ccccc3OC)SC2)cc1OC | 39.9%
14 | Cc1ccnc(NC(=S)N2CCN(c3ccc(N)cc3)CC2)c1 | 74.6%
15 | COc1cccc2c1C(=O)/C(=C\c1ccc(N(C)C)cc1)C2 | 63.5%
16 | Oc1ccc(CCc2ccccc2F)c2cccnc12 | 39.3%
17 | c1cncc(CNc2ncnc3ccc(-c4ccoc4)cc23)c1 | -17.6%
18 | O=C(COc1ccccc1Cl)Nc1ccc(-c2nc3ccccc3s2)cc1 | 22.3%
19 | CN(C)N=Nc1ccc(/C=C2\C=Cc3ccccc32)cc1 | 55.6%
20 | O=C(NC1CCCC1)c1cc(-c2cccs2)on1 | 106%

Row | Compound | activity change, negative = inhibition
21 | CCCC(=O)Oc1ccc2[nH]c(C(=O)c3cc4ccccc4[nH]3)cc2c1 | 83.3%
22 | CN(C)c1ccc(/C=C2\CCc3ccccc32)cc1 | 64.8%
23 | Oc1cc2cc(-c3csc(-c4ccc(F)cc4)n3)cc3c2n1CCC3 | 57.7%
24 | COc1ccccc1/C=C/c1nc2ccccc2o1 | 61.4%
25 | CC(=O)OCC1=C[C@H]2[C@@H]3C(C)(C)[C@]3(OC(C)=O)C[C@@H](C)[C@]2(O)[C@@H]2C=C(C)C(=O)[C@@]2(O)C1 | 81.2%
26 | CC(C)CN(C)c1ccc(/C=C2\C=Cc3ccccc32)cc1 | 69.7%
27 | O=c1[nH]c(=O)n([C@@H]2C[C@H](O)[C@H](CO)O2)cc1C(F)(F)F | -13.5% [at 15.7 µM]
28 | O=S(=O)(c1c(F)cccc1F)N1CCN(S(=O)(=O)c2c(F)cccc2F)CC1 | 10.5%
29 | O=C(Cc1ccc(OCCCc2ccccc2)cc1)NO | 60.9%
30 | COc1cc(C)c2c(=O)cc(-c3ccccc3)oc2c1 | 91.3%
31 | Cc1ccc2nc3sc(C(=O)NCc4ccco4)cc3cc2c1 | 56.4%
32 | CC(=O)Nc1ccc(/C=C/c2sc3ccccc3[n+]2CCCCI)cc1 | 74.8%
33 | COc1ccc(OC)c(-c2nnc3n2N=C(c2ccc(OC)c(OC)c2)CS3)c1 | 35.1%
34 | COc1cccc([C@@H]2Oc3ccc(OC)cc3C(=O)[C@H]2OC(=O)NS(=O)(=O)c2ccc(C)cc2)c1 | 75.9%
35 | CN(C)c1cccc(-c2ccnc(N3CCC(C(N)=O)CC3)n2)c1 | 98.7%
36 | CCCCCn1ncc2c3sc(C)cc3n(C)c2c1=O | 79.8%
37 | Cc1ccc2c(c1)C/C(=C/c1ccc(N(C)C)cc1)C2=O | 70.2%
38 | ICC[n+]1csc2ccccc21 | 61.4%
39 | O=c1[nH]c(=O)n([C@@H]2O[C@H](CO)[C@@H](O)[C@H]2O)cc1F | 58.2%
40 | COc1ccc(-c2nc(-c3cccnc3)no2)cc1 | 49.3%
